A short description of assay [1]: CCTE_Shafer_MEA_acute_spike_number: CCTE's Neural Acute Assay for Total Number of Spikes, Shafer Lab (AID 2284008).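 On AC50: curve fitted for decrease in spike count so AC50 reflects inhibitors.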 The procedure, abridged: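 Rat cortical cultures, DIV 13/15, 37 C. 40 min baseline rec, cpd 0.03-40 uM, 40 min post-dose rec. Band-pass 300-5000 Hz, spike threshold 8x rms; % change in spike count per well, DMSO neg ctrl, loss-of-signal fit.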
The nature of assay [2]: CCTE_Shafer_MEA_acute_firing_rate_mean: CCTE's Neural Acute Assay for Mean Firing Rate, Shafer Lab (AID 2284009).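 Further: analyzed for loss of signal so actives lower firing rate relative to DMSO.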 Put shortly:
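Primary rat cortical neurons on 16-electrode MEA wells were exposed on DIV 13 or 15 to compound (0.03-40 uM). Spike counts per recording time, averaged over electrodes, were compared between 40-min baseline and 40-min post-exposure recordings as percent change.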

Assay [3] in a line: CCTE_Harrill_HTTr_Viability_MCF7: CCTE's 6-hour Cell Viability Assessment for the High-Throughput Transcriptomics (HTTr) Platform, in MCF-7 cells cultured in DMEM + 10% fetal bovine serum, Harrill Lab (AID 2284010). The procedure, abridged: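 Propidium iodide exclusion, imaged by high-content analysis, gauged viability after a six-hour exposure across eight concentrations. Cells were MCF-7 grown in DMEM with 10% fetal bovine serum; fits run in both directions against DMSO.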

A short description of assay [4]: CCTE_Harrill_HTTr_Apoptosis_MCF7: CCTE's 6-hour Apoptosis Assessment for the High-Throughput Transcriptomics (HTTr) Platform, in MCF-7 cells cultured in DMEM + 10% fetal bovine serum, Harrill Lab (AID 2284011). Put shortly:
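Read-out: CellEvent Caspase 3/7 Green signal by high content imaging, gain-of-signal indicating apoptosis. MCF-7 cells, DMEM + 10% FBS, eight-point dilution series, 6 h exposure. Curves fitted bidirectionally relative to DMSO negative control.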

Assay [5] is described as follows: CCTE_Shafer_MEA_acute_burst_number: CCTE's Neural Acute Assay for Single-Electrode Bursts, Shafer Lab (AID 2284013). Put shortly:
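Primary rat cortical neurons on 16-electrode MEA wells, DIV 13 or 15, exposed to compound (0.03-40 uM; ≥3 wells); 40-min recordings at 37 C before and after treatment. Burst count expressed as percent change from baseline, DMSO as negative control.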

Assay [6] in a line: CCTE_Shafer_MEA_acute_per_burst_spike_number_mean: CCTE's Neural Acute Assay for Average Number of Spikes Per Burst, Shafer Lab (AID 2284015).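 Further: hits are decreases in mean spikes per burst versus baseline.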 The procedure, abridged:
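Rat primary cortical neurons on 48-well MEAs (DIV 13 or 15) were treated with 0.03-40 uM compound at 37 C. Mean spikes per burst over 40 min were recorded before and after exposure and expressed as percent change from baseline, relative to DMSO.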

A short description of assay [7]: CCTE_Shafer_MEA_acute_interburst_interval_mean: CCTE's Neural Acute Assay for Mean Interburst Interval, Shafer Lab (AID 2284016).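 Further: percent change of mean interburst interval versus each well's own pre-dose baseline; curves fitted for decrease in interburst interval relative to DMSO.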 The procedure, abridged:
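Rat primary cortical neurons on 48-well MEAs at DIV 13 or 15 were exposed acutely to 0.03-40 uM. Spikes detected at 8x rms noise, 37 C. Mean interburst interval from 40 min recordings expressed as percent change from 40 min pre-treatment baseline.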

Assay [8] is described as follows: CCTE_Shafer_MEA_acute_burst_percentage_mean: CCTE's Neural Acute Assay for Percentage of Spikes in a Burst, Shafer Lab (AID 2284017).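 On AC50: curve fitted for loss of signal so potency reflects decreased burst percentage.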 The procedure, abridged: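 Primary rat cortical neurons on 48-well MEA plates, treated on DIV 13 or 15 at 0.03-40 uM. Spikes detected at 8x rms noise at 37C; percent change from 40-min baseline to 40-min post-dose recording, fitted versus DMSO.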

Assay [9] in a line: CCTE_Shafer_MEA_acute_burst_percentage_std: CCTE's Neural Acute Assay for Standard Deviation of Burst Percentage, Shafer Lab (AID 2284018).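 Further: fitted in the negative direction so actives lower burst percentage SD.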 Put shortly: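 Value is percent change from baseline in the across-electrode SD of spikes-in-bursts percentage, wells with >/= 10 active electrodes. Acute 40-min exposure to 0.03-40 uM on DIV 13 or 15 rat cortical cultures, recorded at 37 C after 40-min baseline.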

Assay [10] is described as follows: CCTE_Shafer_MEA_acute_per_network_burst_spike_number_mean: CCTE's Neural Acute Assay for Average Number of Spikes in a Network Burst, Shafer Lab (AID 2284019).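 On AC50: curve fitted for loss of signal so actives reduce spikes per network burst.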 The procedure, abridged:
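Percent change from baseline in mean spikes per network burst, spikes detected at 8x rms noise. Each compound at 0.03-40 uM in at least three wells of rat cortical cultures, recorded 40 min before and 40 min during exposure.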

The nature of assay [11]: CCTE_Shafer_MEA_acute_per_network_burst_electrodes_number_mean: CCTE's Neural Acute Assay for Mean Number of Electrodes in a Network Burst, Shafer Lab (AID 2284021).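 Further: curves fitted for decreases only so hits reduce electrodes per burst.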 The procedure, abridged:
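Readout: % change in mean electrodes active per network burst, post- vs pre-treatment, each well. Spikes detected at 8x rms noise after 300-5000 Hz band-pass; rat cortical cultures, DIV 13/15, compounds 0.03-40 uM, DMSO baseline.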

Assay [12] can be described thus: CCTE_Shafer_MEA_acute_network_burst_percentage: CCTE's Neural Acute Assay for Percentage of Network Bursts, Shafer Lab (AID 2284022).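 Further: curves fitted for loss so actives lower network burst percentage.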 The procedure, abridged: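 Rat cortical cultures, DIV 13/15; 20 min equilibration, 40 min baseline, compound 0.03-40 uM, 40 min recording, 37 C. Spikes: 300-5000 Hz band-pass, threshold 8x rms noise. Readout: % change in network-burst spike fraction; loss direction vs DMSO.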

The nature of assay [13]: CCTE_Shafer_MEA_acute_cross_correlation_HWHM: CCTE's Neural Acute Assay for Cross Correlation at Half Width at Half Maximum, Shafer Lab (AID 2284026).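 Further: percent change per well from pre-dose baseline in spike cross-correlogram half width; hits are a decrease in cross-correlogram half width relative to DMSO.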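 On outcome: spontaneous network firing of rat primary cortical neurons on multiwell microelectrode arrays.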 The procedure, abridged: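 Read-out: half width at half maximum of action-potential cross-correlogram, percent change versus pre-treatment baseline, fitted in loss direction against DMSO. Rat cortical cultures, DIV 13 or 15, dosed 0.03-40 uM, 40-min recordings at 37 C.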

The nature of assay [14]: CCTE_Shafer_MEA_acute_synchrony_index: CCTE's Neural Acute Assay for Synchrony, Shafer Lab (AID 2284027).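 Further: network synchrony index of spontaneous spiking in primary rat cortical neurons on MEAs; fitted for loss of signal so actives lower synchrony relative to DMSO.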 Put shortly:
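The synchrony index is taken as percent change per well between a 40 min baseline and a 40 min recording with compound (0.03–40 uM), at 37C. Rat cortical cultures on multiwell MEAs at DIV 13 or 15, spike threshold 8× rms noise.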

A short description of assay [15]: CCTE_Simmons_MITO_max_resp_rate: CCTE's HepG2 Seahorse XF Respirometric Screening Assay at Maximal Respiratory State [uncoupled], Simmons Lab (AID 2284002). As to conditions: actives raise or lower the signal. Put shortly:
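HepG2, Seahorse XF96, maximal OCR post-FCCP. Cpd 125 nM–100 uM final (7 conc), n=3 biological. Kinetic reads every 6 min (3 min mix/3 min measure) over 72 min; fit bidirectional vs DMSO.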

Assay [16] in a line: CCTE_Simmons_MITO_inhib_resp_rate: CCTE's HepG2 Seahorse XF Respirometric Screening Assay at Inhibited Respiratory State [full ETC block], Simmons Lab (AID 2284006). As to conditions: actives raise or lower the signal. The procedure, abridged:
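This endpoint is the respiration rate remaining after rotenone/antimycin A block, in HepG2 cells on a Seahorse XF96. Chemicals spanned 125 nM–100 uM final, in three biological replicates. OCR was read every 6 minutes for 72 minutes and compared with DMSO vehicle.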

The nature of assay [17]: CCTE_Harrill_HTTr_CellCount_MCF7: CCTE's Cell Proliferation Assessment for the High-Throughput Transcriptomics (HTTr) Platform, Harrill Lab (AID 2284012; active means hit-call score of the fitted dose curve at least 0.9, where 1 is the maximum;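 further: cells exposed to compound for six hours; intended direction is loss of nuclei count meaning fewer cells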). Put shortly:
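Cell count from high-content imaging of Hoechst-labeled nuclei serves as viability/growth readout. Chemicals were applied to MCF-7 cells in eight concentrations for six hours, with fitting in both directions relative to DMSO.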

Results filed as inconclusive are left out. Activity calls are given as the source filed them. How the source made its calls, unless noted: active means hit-call score of the fitted dose curve at least 0.9, where 1 is the maximum; inactive means score below 0.9.

Usually AC50 stands for the midpoint of the concentration-response curve, whichever way the signal moves. Consider `Cc1nc(N(C)C)nc(OC(=O)N(C)C)c1C`, for which the compound was called inactive in [1], in [2], in assay [3], in assay [4], in assay [5] and in assay [6]. Moreover, the outcome in assay [7], in assay [8], in assay [9], in [10], in assay [11] and in assay [12] was inactive. For the same compound, the compound was called inactive in assay [13]. Moreover, in assay [14], the AC50 is 20 µM (active).
As to `Cc1ccc(N=CN(C)C=Nc2ccc(C)cc2C)c(C)c1`, the outcome in assay [15], in assay [16], in assay [3], in assay [4], in assay [17] and in assay [5] was inactive. For the same compound, the result in assay [8], in [9], in assay [11], in assay [13] and in [14] was inactive. In addition, the AC50 was 0.126 µM (active) in assay [1]; 0.125 µM (active) in assay [2]; 0.308 µM (active) in assay [6]; 0.16 µM (active) in [7]; 0.427 µM (active) in assay [10]; 20 µM (active) in assay [12].
Consider `CCOP(=S)(OCC)Oc1nc(Cl)n(C(C)C)n1`, for which, in assay [15], the AC50 is 38.5 µM (active). Further, the call in [16], in assay [3], in assay [4] and in assay [17] was inactive.
`Clc1nc(Cl)nc(Nc2ccccc2Cl)n1`: the compound was classed as inactive in [1], in assay [2], in [3], in [4], in assay [17] and in assay [5]. Also, the call in assay [6], in assay [7], in assay [8], in assay [9], in [10] and in assay [11] was inactive. Besides, the outcome in assay [12], in [13] and in assay [14] was inactive.
Consider `CC(C)(C)C(=O)C(Oc1ccc(Cl)cc1)n1cncn1` (stereo unspecified), for which the AC50 in assay [15] was 47.2 µM (active). Moreover, the compound was classed as inactive in assay [16], in assay [3], in [4] and in assay [17].
On to `CCSC(=O)N1CCCCCC1`, for which the compound was called inactive in assay [15], in assay [16], in assay [3] and in assay [4].
For `CCOC(=O)C(C)OC(=O)c1cc(Oc2ccc(C(F)(F)F)cc2Cl)ccc1[N+](=O)[O-]` (stereo unspecified), the AC50 in [1] is 5.49 µM (active); in assay [2] it was 5.46 µM (active). Also, the result in assay [3], in assay [4], in assay [5], in assay [6], in [7] and in [8] was inactive. Besides, the compound was called inactive in [9], in [10], in assay [11], in assay [12], in assay [13] and in assay [14].
For `CCNP(=S)(OC)O/C(C)=C/C(=O)OC(C)C` (stereo unspecified), in [15], the concentration at half-maximal activity (AC50) is 18.1 µM (active). Besides, the compound was called inactive in assay [16], in assay [3], in assay [4] and in [17].
As for `COC(=O)N(C(=O)N1CO[C@@]2(C(=O)OC)Cc3cc(Cl)ccc3C2=N1)c1ccc(OC(F)(F)F)cc1`, the AC50 in [1] was 8.32 µM (active); in assay [2], 8.24 µM (active); in [7], 15 µM (active); in assay [8], 28.9 µM (active); in assay [13] it was 24.3 µM (active); in assay [14], 26.6 µM (active). Further, the outcome in assay [3], in assay [4], in assay [17], in assay [5], in assay [6] and in assay [9] was inactive. Moreover, the call in assay [10], in assay [11] and in [12] was inactive.
On to `CCN(CC)C(=O)C(C)Oc1cccc2ccccc12` (stereo unspecified), for which the half-maximal activity concentration (AC50) in assay [15] was 32.7 µM (active). The outcome in [3] and in [4] was inactive.
In the case of `C=C(C)CN(CC)c1c([N+](=O)[O-])cc(C(F)(F)F)cc1[N+](=O)[O-]`, the AC50 in [1] and in assay [2] was 31.9 µM (active) throughout. The result in [3], in [4], in [5], in [6], in [7] and in [8] was inactive. Further, the compound was classed as inactive in assay [9], in assay [10], in [11], in [12], in assay [13] and in [14].
On to `O=C1C2CC=CCC2C(=O)N1SC(Cl)(Cl)Cl` (stereo unspecified), for which, in assay [15], the AC50 was 67.8 µM (active). The result in assay [16], in assay [3], in assay [4] and in assay [17] was inactive.

(Values after PubChem BioAssay (EPA / NIEHS).)
